The source of these data is PubChem BioAssay AID1948 (National Center for Advancing Translational Sciences (NCATS), 2009).

The structures appear in SMILES notation. About 20 (0.02%) of roughly 110,000 compounds were called active. Not shown: some 2% with an inconclusive outcome. The call rests on the fitted dose curve; in most records, active means well fitted activation curve with a large enough effect; inconclusive means small, poorly fitted or top-dose-only effect; inactive means no such curve, though single readings can be large or run the other way. Shown is part of a subset that was picked to be rich in actives.

This assay is described as follows: qHTS Assay for Compounds that Induce Erasure of Genomic Imprints.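 Further: 0% = negative control wells on the plate.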 To be noted: mouse ES Peg3-LacZ reporter, beta-gal luminescence, 40 h; series mostly up to 10.9 µM; activity change, positive = activation: at the top concentration. From the text:
qHTS Assay for Compounds that Induce Erasure of Genomic Imprints NIH Chemical Genomics Center [NCGC] NIH Molecular Libraries Screening Centers Network [MLSCN] Assay Submitter (PI): JEFFRIES, SEAN, NCGC, University of Cambridge NCGC Peg3 Imprinting Assay Overview Genomic imprinting is the epigenetic process whereby genes are expressed in a parent of origin fashion. […] Unlike some forms of epigenetic silencing that can be overcome by overexpression of transcription factors, genomic imprinting stably represses the expression of one allele despite potentially high levels of expression from the other allele. […] During mouse embryonic day 11.5 imprints are erased in PGCs so that sex specific imprints can be reestablished during gametogenesis. Embryonic germ (EG) cells can be derived from developing PGCs at embryonic day 11.5 and these cells often lack genomic imprints. […] Embryonic stem (ES) cells are a cell type similar to EG cells in phenotype and transcriptional profile, yet ES cells maintain genomic imprints. This similarity between ES and EG cells prompted us to use ES cells to look for factors which could induce imprint erasure. To investigate the stability of genomic imprinting, ES cells were derived from mice with an insertion of a LacZ-Neomycin reporter construct in the Peg3 locus. Peg3 is an imprinted locus where gene expression is restricted to the paternal allele. […] Using LacZ expression we are able to monitor the state of the Peg3 imprint. In order to dissect the mechanisms involved in imprint erasure using a forward chemical genetics approach we developed a cell based phenotype assay using an endogenous silence imprinted locus. This assay utilizes maternally inherited Peg3LacZ-Neo ES cells by monitoring the LacZ expression from the normally silent Peg3 allele. To facilitate screening, high-density feeder-free ES cell culture has been optimized so that ES cells can be grown in 1536 for over four days without feeding or washes. The assay uses a luminescence based read out for LacZ activity and is a homogenous assay optimal for HTS.
NCGC Peg3 Imprinting Assay Protocol Summary ES cell lines were derived from blastocysts taken from Peg3LacZ-Neo x129 matings. Lines were sexed and genotyped for the Peg3LacZ-Neo allele. Female cells carrying the reporter allele were used in this study. Cells were derived on a layer of mouse embryonic fibroblasts and passaged multiple times before switching to feeder free culture. Cells were maintained feeder free on gelatin coated dishes in DMEM/F12 media supplemented with 15% FBS, 2mM L-glutamine, 100 units/ml penicillin, 100ug/ml streptomycin, 0.1mM MEM nonessential amino acids, 1mM sodium pyruvate, 0.1% sodium bicarbonate, 0.1mM 2-Mercaptoethanol, and 400 units/ml leukemia inhibitory factor (LIF) at 37C with 5% CO2. The assay was performed in 1536-well format. A single luminescence read was taken at the end of the assay and the data was normalized by plate to internal negative controls. Maximum efficacy and AC50 values were calculated from dose-response data using the standard Hill equation. 1536 well plates were filled with 0.5ul of 0.1% gelatin per well, spun down and incubated for at least 30 min at 37C. The ES cells were then trypsini Peg3 1536-well assay protocol: (1)Plate 0.5ul/well 0.1% gelatin in white tissue culture treated 1536-well plates, spin and incubate at 37C for at least 30 min. (2)Add 5ul/well (300 cells) of ES cell suspension from freshly trypsinized cells and incubate at 37C, 5% CO2 for 40 hours. (3)Add 5ul/well of freshly prepared BetaGlo solution and incubate at room temperature for 5 minutes. (4)Read luminescence on the ViewLux plate reader. Keywords Genomic Imprinting, Germ Cells, Embryonic Stem Cell, DNA Methylation, Peg3, qHTS, NIH roadmap, NCGC
Regarding `CCCCNC(=O)CSc1nc2cc3c(cc2c(=O)n1CCCCCC(=O)NCc1ccc2c(c1)OCO2)OCO3`, the “activity change, positive = activation” value is -3.01% (inactive).

Consider `CCc1cc2c(cc3c(=O)n(CC(=O)N4CCN(c5cc(Cl)ccc5C)CC4)nc(CC)n32)s1`, for which the “activity change, positive = activation” value is 3.78% (inactive).

On to `C#CC(C)(CC)NC(=O)Cn1nnc(-c2ccc(OCc3c(F)cccc3Cl)cc2)n1` (configuration not stated), for which the “activity change, positive = activation” value was -21% (inactive).

Take `Cc1cc(NC(=O)c2cccc(Cl)c2)ccc1-c1cc2ccccc2oc1=O`: the “activity change, positive = activation” value is -17.4% (inactive).

With `COc1cc(NC(=O)CCNC(=O)Cn2ccc3ccccc3c2=O)cc(OC)c1OC`, the “activity change, positive = activation” value is -5.74% (inactive).

`COc1ccc(N2CCN(S(=O)(=O)c3ccc(-c4coc(C)n4)cc3)CC2)cc1`: the “activity change, positive = activation” value is -7.96% (inactive).

On to `Cc1c(CNC2CCCCC2)c(C(=O)O)c(C)n1Cc1cccc(Cl)c1`, for which the “activity change, positive = activation” value was -11% (inactive).

For the compound `CCC(=O)Nc1c(C(=O)N2CCN(c3ccc(F)cc3)CC2)oc2ccccc12`, the “activity change, positive = activation” value is -6.14% (inactive).

Regarding `CCOCCCn1c(SCC(=O)Nc2ccc(CC)cc2)nc2ccccc2c1=O`, the “activity change, positive = activation” value was -2.25% (inactive).

`CC(C)S(=O)(=O)c1oc(-c2ccc(F)cc2)nc1S(=O)(=O)c1ccc(F)cc1`: the “activity change, positive = activation” value is -38.1% (inactive).

`CCc1ccc(NC(=O)c2sc3nc4c(cc3c2N)CN(CC)CC4)cc1`: the “activity change, positive = activation” value is -5.27% (inactive).

Take `CCOC(=O)N1CCC(NC(=O)c2cnn(-c3cccc(C)c3)c2C2CCN(C(=O)OC(C)(C)C)CC2)CC1`: the “activity change, positive = activation” value was -7.69% (inactive).

For the compound `CCCCN(C)c1nnc(NC(=O)Nc2ccc(Br)c(C)c2)s1`, the “activity change, positive = activation” value was -3.91% (inactive).

As for `CC(=O)Nc1ccc(S(=O)(=O)NCC2CCC(C(=O)NCCc3ccccc3)CC2)cc1` (configuration not stated), the “activity change, positive = activation” value was -11% (inactive).

Consider `CC1CCCCN1S(=O)(=O)c1ccc(F)c(C(=O)Nc2ccccc2C(F)(F)F)c1` (configuration not stated), for which the “activity change, positive = activation” value was 15.3% (inactive).

As to `O=C(O)c1ccc2c(c1)N(Cc1ccc(F)cc1)C(=O)c1ccccc1S2=O` (configuration not stated), the “activity change, positive = activation” value was -14.8% (inactive).

Turning to `COC(=O)CN1C(=O)CSc2ccc(S(=O)(=O)Nc3cc(C)ccc3C)cc21`, the “activity change, positive = activation” value is 2.15% (inactive).

`COc1ccc(C(=O)c2oc3ccccc3c2NC(=O)COc2cccc(C)c2)cc1`: the “activity change, positive = activation” value is -16.2% (inactive).

With `CC1=C(C(=O)Nc2ccccc2Cl)C(c2cccs2)n2ncnc2N1` (configuration not stated), the “activity change, positive = activation” value was -9.9% (inactive).

Regarding `Cc1cccc(C(C)C)c1NC(=O)C(NS(=O)(=O)c1cccc2nsnc12)c1ccccc1` (configuration not stated), the “activity change, positive = activation” value was -5.37% (inactive).

Consider `Cc1ccc(-n2nc(CO)c(C(=O)NCCc3ccccc3)n2)cc1`, for which the “activity change, positive = activation” value is -11.8% (inactive).

In the case of `COc1ccc(Cl)cc1NC(=O)CSc1nc(-c2cccs2)cc(C(F)(F)F)n1`, the “activity change, positive = activation” value is -13% (inactive).

As for `Cc1c(-c2nsc(NC(=O)c3cccc(Cl)c3)n2)nnn1-c1ccccc1C(F)(F)F`, the “activity change, positive = activation” value is 11.8% (inactive).

As to `O=C(NCCc1ccc(Cl)cc1)c1ccc2c(c1)N(Cc1ccc(F)cc1)C(=O)CS2`, the “activity change, positive = activation” value is -20.3% (inactive).

With `CCOc1ccc(N(CC)S(=O)(=O)N2CCCC(C(=O)Nc3ccc(C(C)=O)cc3)C2)cc1` (configuration not stated), the “activity change, positive = activation” value is -20.5% (inactive).

Turning to `CCCC(=O)Nc1ccc(NC(=O)c2sc3ccccc3c2Cl)cc1`, the “activity change, positive = activation” value is -17.3% (inactive).

Turning to `Cc1ccc(SCC(=O)Nc2ccc3oc(-c4ccccc4C)nc3c2)cc1`, the “activity change, positive = activation” value is -13.5% (inactive).

Take `CCCC(=O)Nc1cc2nn(-c3ccccc3)nc2cc1C`: the “activity change, positive = activation” value was -25.6% (inactive).

For the compound `Cc1c(Cl)cccc1NC(=O)CCS(=O)(=O)c1ccc2c(c1)oc(=O)n2C`, the “activity change, positive = activation” value is -2.77% (inactive).

Take `CCc1nn(CC(=O)Nc2cccc(C)c2C)c(=O)c2cc3sccc3n12`: the “activity change, positive = activation” value is 6.85% (inactive).

As for `CCOc1ccccc1NC(=O)CCn1cnnn1`, the “activity change, positive = activation” value was -3.05% (inactive).

As to `CN(C)S(=O)(=O)c1ccc(C(=O)N(Cc2cccnc2)c2nc3c(F)cc(F)cc3s2)cc1`, the “activity change, positive = activation” value was -7.79% (inactive).

In the case of `Cc1ccc(C)c(N2CCN(C(=O)Cn3ncc4c(=O)oc5ccc(C)cc5c43)CC2)c1`, the “activity change, positive = activation” value is -13.6% (inactive).

As for `Cc1cccc(C(=O)N2c3nc(-c4ccco4)nn3C3(CCCCC3)[C@@H]3CCCC[C@@H]32)c1`, the “activity change, positive = activation” value is -2.39% (inactive).

Take `COc1ccc(NC(=O)C(=O)NCc2ccco2)cc1`: the “activity change, positive = activation” value was -6.52% (inactive).

For `Cc1cc(C)cc(NC(=O)CCS(=O)(=O)c2cc3c4c(c2)CCN4C(=O)CC3)c1`, the “activity change, positive = activation” value is -5.47% (inactive).

For the compound `COc1cccc(-c2nnc3n(CCc4ccccc4)c(=O)c4ccccc4n23)c1O`, the “activity change, positive = activation” value was -1.81% (inactive).

With `CCN(CC)CCNC(=O)Cn1ncc2c3ccccc3n(Cc3ccccc3C)c2c1=O`, the “activity change, positive = activation” value is -5.94% (inactive).

`CCOc1ccc(NC(=O)c2cn(C3CCCCC3)c(=O)c3c2c2ccccc2n3C)cc1`: the “activity change, positive = activation” value is 3.89% (inactive).

Regarding `Cc1ccc(S(=O)(=O)N2CCC(Oc3ccc(-n4cnnn4)cc3)CC2)cc1`, the “activity change, positive = activation” value is -8.14% (inactive).

Turning to `CC(=O)[C@H](C(c1ccccc1)N1CCOCC1)N1CCOCC1` (some centres not stated), the “activity change, positive = activation” value is -10.7% (inactive).

Turning to `Cc1ccccc1CNC(=O)CCc1cn(Cc2ccccc2C)c2ccccc12`, the “activity change, positive = activation” value is -11.9% (inactive).

Regarding `CC1CCC(N2CC(=O)N(CCC3=CCCCC3)C(c3ccc(F)cc3)C2=O)CC1` (configuration not stated), the “activity change, positive = activation” value was -12.5% (inactive).

In the case of `CC1CN(C(=O)N2CCC(C(=O)NCc3cccs3)CC2)c2ccccc2O1` (configuration not stated), the “activity change, positive = activation” value was -8.54% (inactive).

For the compound `COc1ccccc1Nc1cc(C(=O)NCCCN(C)C2CCCCC2)c2ccccc2n1`, the “activity change, positive = activation” value is 21% (inactive).

For the compound `Cc1ccc(C(=O)COC(=O)C(Cc2c[nH]c3ccccc23)NC(=O)c2ccc(Br)cc2)cc1` (configuration not stated), the “activity change, positive = activation” value is -23.6% (inactive).

With `Cn1nnnc1SCCCNCc1cccc(OCc2ccc(Cl)cc2)c1`, the “activity change, positive = activation” value was -17.5% (inactive).

With `O=C1CC(c2ccc(F)cc2F)c2cc3c(cc2N1)OCO3` (configuration not stated), the “activity change, positive = activation” value was -10.5% (inactive).

Consider `CCc1ccccc1NC(=O)Cn1c(=O)n(CC2CCC(C(=O)NCCc3ccccc3)CC2)c(=O)c2ccccc21` (configuration not stated), for which the “activity change, positive = activation” value is -9.17% (inactive).

For `COc1ccc(S(=O)(=O)NCC(c2ccc(N(C)C)cc2)N2CCCC2)cc1` (configuration not stated), the “activity change, positive = activation” value is -12.1% (inactive).

As to `CCC(=O)N1CCc2cc(Br)cc(S(=O)(=O)CCC(=O)NCCc3ccc(OC)c(OC)c3)c21`, the “activity change, positive = activation” value is 5.01% (inactive).

Consider `CCOC(=O)c1ccc(NC(=O)Cn2c(=O)n(-c3ccc(C)cc3)c(=O)c3c2cnn3C)cc1`, for which the “activity change, positive = activation” value is -10.8% (inactive).
